Measured values from PubChem BioAssay (NCI).
Compounds without any hit were thinned out: in the full panel of roughly 83,000, 20% have a hit.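 96-well plates, one dose, 48 hours. Percent growth reported; active if below 10.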 Calls of active or inactive are those of the source.

What was measured:
Assay in all cases: NCI-60 one-dose screen, 48 h (100 = growth as untreated, 0 = no growth, -100 = all killed)
Details in all cases: 10 µM unless noted
NCI-H23 lung = test system: NCI-H23 lung
NCI-H322M lung = test system: NCI-H322M lung
HOP-62 NSCLC = test system: HOP-62 NSCLC
NCI-H460 lung = test system: NCI-H460 lung
HOP-92 NSCLC = test system: HOP-92 NSCLC
A549/ATCC NSCLC = test system: A549/ATCC NSCLC
786-0 renal = test system: 786-0 renal
COLO 205 colon = test system: COLO 205 colon
DU-145 prostate = test system: DU-145 prostate
K-562 leukemia = test system: K-562 leukemia
MALME-3M melanoma = test system: MALME-3M melanoma
MDA-MB-231 breast = test system: MDA-MB-231 breast
SF-268 CNS = test system: SF-268 CNS
SF-539 CNS = test system: SF-539 CNS
UACC-257 melanoma = test system: UACC-257 melanoma
M14 melanoma = test system: M14 melanoma
HCT-15 colon = test system: HCT-15 colon
NCI-H522 lung = test system: NCI-H522 lung
RXF 393 renal = test system: RXF 393 renal
SF-295 CNS = test system: SF-295 CNS

Measured: growth

COc1ccc(-n2c(C(O)c3ccccc3)n[nH]c2=S)cc1 (stereo unspecified)
inactive: NCI-H23 lung 101% | NCI-H322M lung 102% | HOP-62 NSCLC 92.5% | NCI-H460 lung 108% | HOP-92 NSCLC 83.6% | A549/ATCC NSCLC 102% | 786-0 renal 99.1% | COLO 205 colon 110% | DU-145 prostate 113% | K-562 leukemia 99.3% | MALME-3M melanoma 94.9% | MDA-MB-231 breast 92.2% | SF-268 CNS 95.9% | SF-539 CNS 101% | UACC-257 melanoma 90.4% | M14 melanoma 90% | HCT-15 colon 107%

COc1cc2nc(NC3CCCC3)nc(NC3CCN(C(C)C)CC3)c2cc1OC
inactive: NCI-H23 lung 88.7% | NCI-H322M lung 100% | HOP-62 NSCLC 89.3% | NCI-H460 lung 71.8% | HOP-92 NSCLC 47.8% | NCI-H522 lung 62.6% | 786-0 renal 80.7% | DU-145 prostate 74.8% | MALME-3M melanoma 76.4% | MDA-MB-231 breast 24.8% | RXF 393 renal 18% | SF-268 CNS 88.7% | SF-295 CNS 96.5% | SF-539 CNS 59.6% | UACC-257 melanoma 79.9% | HCT-15 colon 79.2%
active: K-562 leukemia -4.9% | M14 melanoma -80.4%

Cc1ccc(N=NC2C(=O)N(c3ccc(Cl)cc3)N(c3ccc(Cl)cc3)C2=O)cc1
inactive: NCI-H23 lung 95.6% | NCI-H322M lung 97.4% | HOP-62 NSCLC 89.2% | NCI-H460 lung 99.8% | HOP-92 NSCLC 101% | NCI-H522 lung 85.1% | 786-0 renal 108% | DU-145 prostate 107% | K-562 leukemia 94.1% | MALME-3M melanoma 98% | MDA-MB-231 breast 91.7% | RXF 393 renal 113% | SF-268 CNS 100% | SF-295 CNS 93.9% | SF-539 CNS 100% | UACC-257 melanoma 86.8% | M14 melanoma 102% | HCT-15 colon 98.3%

CC[C@]1(O)C[C@@H]2CN(CCc3c([nH]c4ccccc34)[C@@](C(=O)OC)(c3cc4c(cc3OC)N(C)[C@H]3[C@@](O)(C(=O)OC)[C@H](OC(C)=O)[C@]5(CC)C=CCN6CC[C@]43[C@@H]65)C2)C1
inactive: NCI-H23 lung 26.8% | NCI-H322M lung 39.9% | HOP-62 NSCLC 35% | A549/ATCC NSCLC 17.8% | K-562 leukemia 15.3% | MALME-3M melanoma 40.9% | RXF 393 renal 22.1% | SF-268 CNS 17.3% | UACC-257 melanoma 64.4% | HCT-15 colon 14.6%
active: NCI-H460 lung 4.41% | HOP-92 NSCLC -9.28% | 786-0 renal 9.87% | COLO 205 colon -10.8% | DU-145 prostate -7.13% | MDA-MB-231 breast -15.3% | SF-295 CNS 8.85% | SF-539 CNS -2.89% | M14 melanoma 3.97%

CS(=O)(=O)Nc1ccc(C(=O)NC(C(=O)NO)c2ccc(-c3cccc(F)c3)cc2)cc1 (stereo unspecified)
active: HOP-92 NSCLC -8.77%
inactive: NCI-H23 lung 45.6% | NCI-H322M lung 53.5% | HOP-62 NSCLC 99.1% | NCI-H460 lung 89.7% | A549/ATCC NSCLC 103% | 786-0 renal 72.8% | COLO 205 colon 109% | DU-145 prostate 83.5% | K-562 leukemia 90% | MALME-3M melanoma 92% | MDA-MB-231 breast 42.1% | RXF 393 renal 106% | SF-268 CNS 47.3% | SF-295 CNS 93.7% | SF-539 CNS 92.6% | UACC-257 melanoma 101% | M14 melanoma 85.3% | HCT-15 colon 91.5%

COc1ccc(C)c2sc(N(Cc3cccnc3)C(=O)c3ccc(C#N)cc3)nc12
active: NCI-H23 lung 7.42% | NCI-H322M lung 6.37% | HOP-62 NSCLC 7.67% | NCI-H460 lung -24.4% | HOP-92 NSCLC -3.64% | A549/ATCC NSCLC 6.76% | 786-0 renal -12.2% | COLO 205 colon 1.84% | K-562 leukemia 4.61% | MALME-3M melanoma -15.2% | MDA-MB-231 breast -4% | RXF 393 renal -31% | SF-295 CNS -28.9% | SF-539 CNS -26% | UACC-257 melanoma -15.5% | M14 melanoma 4.95%
inactive: DU-145 prostate 17.3% | SF-268 CNS 10.9% | HCT-15 colon 17.5%

O=C1CCC(N2C(=O)c3cccc(NCCCCCCOc4ccc(Nc5nccc(Nc6ccccc6)n5)cc4)c3C2=O)C(=O)N1 (stereo unspecified)
inactive: NCI-H23 lung 62.6% | NCI-H322M lung 91.6% | HOP-62 NSCLC 84.2% | NCI-H460 lung 83.6% | HOP-92 NSCLC 84.1% | NCI-H522 lung 76.6% | 786-0 renal 91.9% | DU-145 prostate 97.8% | K-562 leukemia 46.8% | MALME-3M melanoma 76.7% | MDA-MB-231 breast 86.6% | RXF 393 renal 94.7% | SF-268 CNS 88.7% | SF-295 CNS 73.3% | SF-539 CNS 89.1% | UACC-257 melanoma 73.1% | M14 melanoma 88.1%

O=S(=O)(c1ccc(NC(=S)NC23CC4CC(CC(C4)C2)C3)cc1)N1CCCCC1
inactive: NCI-H23 lung 95.5% | NCI-H322M lung 102% | HOP-62 NSCLC 107% | NCI-H460 lung 36.3% | A549/ATCC NSCLC 72.5% | 786-0 renal 92.3% | COLO 205 colon 119% | DU-145 prostate 41.4% | MALME-3M melanoma 86.5% | MDA-MB-231 breast 102% | RXF 393 renal 115% | SF-268 CNS 66.6% | SF-295 CNS 58.1% | SF-539 CNS 107% | UACC-257 melanoma 96.9% | M14 melanoma 72.3% | HCT-15 colon 82.8%
active: HOP-92 NSCLC -8.91% | K-562 leukemia 7.73%
